Data taken from ChEMBL document CHEMBL4888484, “Replenishing the malaria drug discovery pipeline: Screening and hit evaluation of the MMV Hit Generation Library 1 (HGL1) against asexual blood stage Plasmodium falciparum ,using a nano luciferase reporter read-out” (2022).
The campaign covered roughly 150,000 compounds. About 540 (0.36%) showed an effect of 50% or more. This excerpt belongs to a sample that is enriched for strong results.

Tested on: Plasmodium falciparum
Test: Primary screen in NF54 nanoGlo assay, in single point, at 2uM, 72h; a lower Z score goes with more inhibition
Assay type: functional, Erythrocyte
Conditions: timepoint 72 hour

Compound	% Inhibition	Z score
COCCNc1c(-c2ccccc2)nc2sc(C(=O)NCc3cccnc3)c(C)n12	-31%	3.13
Cc1ccc(S(=O)(=O)n2cc(C)[nH]c2=O)cc1	-23%	2.15
CCc1noc(Cc2c(C)nn(-c3ccccc3)c2C)n1	-5%	0.89
Cn1cncc1CC(=O)Nc1ccnc(NC(=O)OC(C)(C)C)c1	94%	-14.52
Cc1ccc2c(c1)c1c(n2CCc2ccncc2)CCCN(C)C1	4%	-0.46
O=C(C[n+]1ccccc1-c1nc(-c2ccc(Cl)cc2)cs1)c1ccccc1	-7%	1
Cc1nn(C)c(Cl)c1CNCc1ccc(N2CCCC2=O)cc1	-5%	0.6
O[C@H]1CCN(Cc2cccc(OCCCCN3CCOCC3)c2)C[C@@H]1O	4%	-0.63
CC1=CC(=[N+](CCO)CCO)C=C/C1=C(\c1ccc(N(CCO)CCO)cc1C)c1ccccc1Cl	86%	-10.15
CN(C)c1ccc(NC(=O)C2(N(Cc3ccccc3)C(=O)Cn3nnc4ccccc43)CCCCC2)cc1	51%	0.77
CC(C)CNC(=O)CS(=O)(=O)Cc1ccccc1	-6%	1.18
CCC(=O)NCc1nc2c(n1C)CN(C(=O)c1ccc(CC)cc1)CC2	2%	-0.2
CC1CN(C(=O)Cc2csc(-c3cccnc3)n2)CC(C)O1 (centres undefined)	-15%	2
c1[nH]nnc1CCN1CCOC[C@@H]1CC1CCOCC1	5%	-1.02
COc1ccc(C(=O)N[C@H]2CCN(c3cc(-c4ccc(Cl)cc4)n[nH]3)C2)c(C)c1	-20%	2
C[C@@H](C(=O)NC(C)(C)c1noc(C(N)=O)n1)c1ccccc1	2%	-0.23
COc1ccc(C(=O)C[n+]2cc(-c3cccc(Br)c3)n(C)c2N)cc1	3%	-0.43
Cc1noc(C(F)(F)F)c1C(=O)NCC1(C2(O)CCC2)CC1	-10%	1.69
O=C(Cn1cnc2ccc(Cl)cc2c1=O)NCCCc1ccccc1	2%	-0.27
O=C(O)c1cccc(CN2CCc3nc(C4CC4)ncc3C2)c1	-13%	1.45
COc1ccc(C(=O)N2CCN(C(=O)c3cccnc3)[C@@H](C(=O)N[C@H]3CCCNC3=O)C2)cc1	-7%	1.08
c1cc(-c2nc3cc4ccccc4cc3[nH]2)nc(-c2nc3cc4ccccc4cc3[nH]2)c1	100%	-18.05

Compound	% Inhibition	Z score
CCn1cnc2c(N3CCC[C@H](c4ccncc4)C3)ncnc21	76%	-10.16
CCN1CCN(CCN2CC3(CCN(Cc4ccccc4C#N)CC3)OC2=O)CC1	2%	-0.49
Cc1cccnc1CCNC(=O)N(C)[C@@H](C)c1ccncn1	-6%	1.12
Cc1ccc(-c2cc(C(=O)NC3CC3)nn2C)cc1	-10%	1.31
O=C(Nc1ccc2c(c1)OCCCO2)c1ccco1	29%	-3.9
CC(C)N1CC[C@H](NCCc2ccccc2)C1	-6%	0.77
Oc1nc(-c2cccnc2)sc1-c1ccccc1	-2%	0.32
COc1ccccc1Cn1cnc2c1c(=O)n(C1CCCCC1)c(=O)n2-c1ccccc1Cl	69%	-6.45
COc1ccc(CCNC(=O)N2CC=C(C(F)(F)F)CC2)cc1F	6%	-1.17
COc1ccc(CCNC(=O)c2cnn3c4c(cnc23)C[C@@H](C)CC4)cc1OC	61%	-4.54
Cc1ccc(CC[C@H]2Nc3ccccc3C(c3ccccc3)(c3ccccc3)O2)o1	81%	-13.4
C[C@H](OC(=O)CNC(=O)OC(C)(C)C)C(=O)N1CCCCCC1	-12%	1.29
CN(Cc1cccnc1)C(=O)c1csc(NC(=O)c2ccc(Cl)cc2Cl)n1	-12%	1.69
Cc1ccc(CN(C(=O)c2ccccc2C)c2cccc(CC(=O)NCCN3CCCC3)c2)cc1	-9%	1.17
CCOc1ccc2nc(CN(Cc3cnn(C)c3)C3CC3)ccc2c1	-7%	1.15
NC(=NCc1ccc(Cl)cn1)N1CCN(c2nccs2)CC1	-4%	0.42
Cc1nn(C(C)(C)C)c2nc(C3CC3)cc(C(=O)N(C)Cc3cccc(C#N)c3)c12	-7%	1.44
Cc1nn(C(C)C)c(C)c1CN(C)C(=O)c1cc(C#N)c[nH]1	0%	-0.07
CCN1CCN(C(=O)c2cnc(-c3ccc(F)cc3)nc2N(C)C)CC1	3%	-0.5
CCN1CCN([C@H]2CCN(c3cc(Cl)ccc3C#N)C2)CC1	-9%	1.34
CCOC(=O)N1CC[C@H](NC2(c3cc(F)ccc3F)CC2)C1	-9%	1.36
COc1cc(C(=O)Nc2ccc3sc(NC(=O)c4cc(OC)c(OC)c(OC)c4)nc3n2)cc(OC)c1OC	101%	-16.35

Compound	% Inhibition	Z score
COc1cc2cc(NC(C)=N)nc(C)c2cc1OC	15%	-1.95
CC1=C(C(=O)Nc2ccccc2)[C@H](c2ccc(Cl)cc2)c2c(n(C)c(=O)n(C)c2=O)N1	-3%	0.36
Cc1ccc(NC(=O)c2c(C)nc3sc(C(=O)NCc4ccccc4)c(N)c3c2-c2cccs2)c(C)c1	61%	-9.57
COc1ccc(C(=O)c2oc3ccccc3c2NC(=O)c2csnn2)cc1Cl	-18%	1.56
Cc1ncsc1Cn1ccn2nc(C(F)(F)F)cc2c1=O	15%	-1.93
CN1CCCN(c2ccc3ccc(F)cc3n2)CC1	-5%	0.48
CCc1cccc(NC(=O)N2CCN(c3nccs3)CC2)c1	-2%	0.21
Cc1cccc(-n2c(=O)[nH]c3nc(N4CCCC4)ncc3c2=O)c1C	-4%	0.62
CCC(CC)n1nc(C(=O)NCC23CCCN2CCC3)cc1C	-15%	2.13
CCc1nc(C)cc(N(C)CCn2nc(C)cc2C)n1	-18%	1.72
CCCC1CCC(OC(=O)c2ccc(C(=O)OC3CCC(CCC)CC3)nc2)CC1 (centres undefined)	74%	-10.02
COc1ccnc(C(=O)N(Cc2cnn(C)c2)C(C)C)c1	-10%	1.37
O=C1N[C@H]2CC[C@@H]1CN(C(=O)c1cccc(-c3ccc4nccc(O)c4c3)c1)C2	-3%	0.64
CN1C[C@]2(CCCN(Cc3ccc(OCC(=O)c4ccccc4)cc3)C2)CCC1=O	-5%	0.67
N#Cc1nc(C2CC2)oc1N1CCN(C(=O)CCc2ccco2)CC1	-7%	1.41
Cc1ccc([C@H]2C(=O)N(C3CCC(C)CC3)CC(=O)N2C2CCCCCCC2)cc1 (some centres undefined)	-6%	0.82
CCc1cc(C(=O)N2CC[C@@]3(CCCN(Cc4cccc(OC)c4)C3)C2)on1	-5%	0.79
CC(=O)Nc1ncc(Br)cc1C	33%	-0.41
COc1ccnc(CN2CCC[C@H](c3nc(-c4ccccc4)c[nH]3)C2)c1OC	69%	-7.6
Brc1ccc(-c2nc(Cn3ccnn3)co2)cc1	-11%	1.68
Cc1nc(CC(=O)Nc2cc(C3CC3)nn2-c2ccccc2)cs1	38%	-0.78
COc1ccc(-c2nccn3cc(C(=O)N4CCCCCC4)nc23)cc1	51%	0.03

Compound	% Inhibition	Z score
COc1ccc(CC(=O)N2CCCS(=O)(=O)C[C@H]2C2CC2)nc1	-1%	0.08
O=C1N[C@H]2C[C@@H](C(=O)NC[C@H]3O[C@H](CCOc4ccccc41)CC[C@@H]3O)N(Cc1ccc3c(c1)OCO3)C2	26%	-2.92
COc1ccc(NC(=O)CN2C(=O)[C@H]3CCCC3=Nc3ccccc32)cc1	1%	-0.17
CN1C(=O)c2ccccc2O[C@H]2CN(Cc3cc(-c4ccccc4)no3)C[C@H]21	4%	-0.65
N[C@H]1CCOc2ccc(Br)cc2C1=O	-8%	1.05
Cc1cc(C)nc(NC[C@H](O)COc2ccc(F)cc2)n1	5%	-0.6
Cc1ccccc1C(=O)N1[C@H](C(=O)NC2CC2)COC12CCN(C(=O)c1ccc(F)cc1)CC2	-2%	0.23
NC(=O)[C@@H]1CN(Cc2ccc(-c3ccc(Cl)cc3)s2)CCO1	-11%	1.78
COC(=O)C1(NC(=O)OC(C)(C)C)CC(CN2CCN(C)CC2)C1 (centres undefined)	10%	-2.05
CCOC(=O)C1(C(=O)NCc2cc(C)on2)CCCC1	7%	-0.84
CC1(C)C2CCC1(C)C(OC(=O)CN1CCCCCC1)C2 (centres undefined)	0%	-0.02
Cc1ccc(C(=O)N2CCCC[C@H]2c2nnc(-c3ccncc3)[nH]2)cn1	-12%	2.36
Cc1n[nH]c2c1CN(Cc1[nH]cc(C)c(=O)c1C)CC2	-8%	1
COC(C(=O)N1C[C@H](C(=O)O)[C@@H](c2ccc(Br)cc2)C1)C1CC1 (some centres undefined)	-1%	0.13
CCNc1nc(C)cc(Nc2ccc(NS(=O)(=O)c3c(C)noc3C)cc2)n1	86%	-8.65
Cc1ccc(S(=O)(=O)c2c(NS(=O)(=O)c3ccc(Cl)cc3)n(-c3cc(C)cc(C)c3)c3nc4ccccc4nc23)cc1	-6%	0.5
Cc1cc(C)c2nc(N3CCC(C(=O)NC4CCCCCC4)CC3)sc2c1	-8%	1.22
O=C(NC[C@H]1OC[C@@H](NCc2cccnc2)[C@@H]1O)c1ccc(F)cc1	-7%	0.99
CCOC1CC(N(C)S(=O)(=O)c2cnc(C)s2)C12CCC2 (centres undefined)	-5%	0.63
CC(C)CCn1c(=O)c(-c2ccc3ccccc3n2)cc2ccccc21	-1%	0.07
COCCNC(=O)c1coc(CN2C(=O)COc3ccc(C(=O)COc4ccccc4)cc32)n1	-6%	0.84
